Assay [1] in a line: sensitizers of A549 cells to miR-34 induction, primary screen, imaging, A549 dox-inducible miR-34, nuclei and caspase counts (AID 1347080). Also: test concentration not given here. The following applies: A549 miR-34 inducible, Hoechst nuclei count, 48 h.
Assay [2] in a line: survival rescue of mitochondrial mutant cells in low glucose, primary screen, MELAS cybrids, Rieske KO mouse fibroblasts, CellTiter-Glo (AID 1508586;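 active = mean z-score across replicates of 1.96 or higher in either the MELAS or the Rieske mutant cell line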;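 also: test concentration not given here; z relative to plate mean and SD of compound and empty wells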).
Assay [3] in a line: viability rescue of complex I mutant cybrids, primary screen, cell-based, galactose medium, ATP luminescence (AID 1645843;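 active = z-score of at least 1.8 in each of two replicates, scored against plate mean and spread of sample wells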;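 also: positive z means more ATP and so rescue of galactose-driven cybrid death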). The note with it: complex I mutant cybrid cells, 72 h, stronger effect = higher value.
Where [4] appears, read: stronger effect = lower value, cell number ratio, induced over uninduced.
[5] abbreviates: measured here: relative caspase fold change +Dox/-Dox.
The mark [6] stands for this setting: measured here: total cells with miR-34 induction, stronger effect = lower value.
[7] abbreviates: measured here: total cells without miR-34 induction.
Where [8] appears, read: MELAS cybrid survival, CellTiter-Glo 48 h, stronger effect = higher value.
Setting [9] is: Rieske KO mouse fibroblast survival, CellTiter-Glo 72 h.

The values below come from PubChem BioAssay.

Values joined by “and” are separate entries in the source; they are usually repeats but may differ in a detail not shown here. Equal values may be shown once. Active and inactive are the calls of the source.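 The calls were made as follows, unless noted: active = compounds whose cell count with miR-34 switched on is under 0.7 times the count with it off; inactive = the rest.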

Turning to `CC(c1ncncc1F)[C@](O)(Cn1cncn1)c1ccc(F)cc1F` (stereo partly drawn), the fold change in assay [1] (setting [4]) is 0.956 (inactive) and 0.928 (inactive); in assay [1] (setting [5]) it was 2.43 and 0.867. Also, the cell count in assay [1] (setting [6]) is 9660 and 8390; in assay [1] (setting [7]), 10100 and 9030. Also, the z-score was -0.404 (inactive) in assay [2] (setting [8]), 0.698 in assay [2] (setting [9]) and 0.71 (inactive) in assay [3].

Take `Nc1nc2cc(C(=O)N3CCN(C(=O)c4ccco4)CC3)ccc2s1`: the fold change in assay [1] (setting [4]) is 0.879 (inactive); in assay [1] (setting [5]), 1.74. Further, the cell count in assay [1] (setting [6]) worked out at 8870; in assay [1] (setting [7]), 10100. Further, the results for the z-score in assay [2] (setting [8]), in assay [2] (setting [9]) and in assay [3] were -0.277 (inactive), -0.24 and -0.565 (inactive), respectively.

On to `Cc1nn(C)c(C)c1-c1ccnc(NCCOCCO)n1`, for which the fold change in assay [1] (setting [4]) is 0.905 (inactive); in assay [1] (setting [5]), 1.28. Besides, the cell count worked out at 8320 in assay [1] (setting [6]) and 9200 in assay [1] (setting [7]). Further, the z-score in assay [2] (setting [8]) was 0.0151 (inactive); in assay [2] (setting [9]) it was -0.129; in assay [3], -0.555 (inactive).

For `NS(=O)(=O)c1ccc(F)cc1`, the fold change in assay [1] (setting [4]) is 0.896 (inactive); in assay [1] (setting [5]), 0.251. The cell count in assay [1] (setting [6]) is 9050; in assay [1] (setting [7]), 10100. Moreover, the z-score was 0.294 (inactive) in assay [2] (setting [8]), -0.158 in assay [2] (setting [9]) and 0.18 (inactive) in assay [3].

Take `NCC(=O)Nc1ccc(OCc2ccccc2)cc1`: the fold change in assay [1] (setting [4]) is 0.851 (inactive); in assay [1] (setting [5]), 0.248. Besides, the cell count worked out at 8020 in assay [1] (setting [6]) and 9430 in assay [1] (setting [7]). The figures for the z-score in assay [2] (setting [8]), in assay [2] (setting [9]) and in assay [3] were 1.42 (inactive), -0.396 and -1.35 (inactive), respectively.

Turning to `CN1CCN(NC(=S)Nc2ccc(S(N)(=O)=O)cc2)CC1`, the fold change in assay [1] (setting [4]) was 0.87 (inactive); in assay [1] (setting [5]) it was 0.82. For the same molecule, the cell count in assay [1] (setting [6]) came to 8440; in assay [1] (setting [7]), 9700. For the same molecule, the z-score in assay [2] (setting [8]) is -0.739 (inactive); in assay [2] (setting [9]) it was 0.101; in assay [3], 0.425 (inactive).

For the molecule `CN1CCN(Cc2ccc(-c3nc(-c4cccnc4)cc(=O)[nH]3)cc2)CC1`, the figures for the fold change in assay [1] (setting [4]) and in assay [1] (setting [5]) were 0.911 (inactive) and 1.1, respectively. The cell count in assay [1] (setting [6]) turned out to be 8750; in assay [1] (setting [7]), 9610. Besides, the z-score is -0.317 (inactive) in assay [2] (setting [8]), -0.261 in assay [2] (setting [9]) and -0.55 (inactive) in assay [3].

Regarding `Cc1nn(C)c(C)c1-c1ccnc(NCCc2nc3ccc(Cl)cc3[nH]2)n1`, the fold change is 0.924 (inactive) in assay [1] (setting [4]) and 3.32 in assay [1] (setting [5]). Besides, the cell count in assay [1] (setting [6]) was 1430; in assay [1] (setting [7]) it was 1550. For the same molecule, the results for the z-score in assay [2] (setting [8]), in assay [2] (setting [9]) and in assay [3] were -0.908 (inactive), 0.453 and -0.38 (inactive), respectively.

As to `CC(C)C1CCC(C(=O)NC(Cc2ccccc2)C(=O)O)CC1` (stereo not drawn), the fold change in assay [1] (setting [4]) is 0.94 (inactive) and 0.917 (inactive); in assay [1] (setting [5]), 2.3 and 1.08. For the same molecule, the cell count in assay [1] (setting [6]) was 9290 and 9300; in assay [1] (setting [7]), 9880 and 10100. Moreover, the figures for the z-score in assay [2] (setting [8]), in assay [2] (setting [9]) and in assay [3] were -0.394 (inactive), 0.0104 and 0.805 (inactive), respectively.

On to `CC(C)n1cc(-c2cc(C(=O)N(C)Cc3ccncc3)c3ccc(F)cc3n2)cn1`, for which the figures for the fold change in assay [1] (setting [4]) and in assay [1] (setting [5]) were 0.897 (inactive) and 1.79, respectively. In addition, the cell count in assay [1] (setting [6]) came to 8810; in assay [1] (setting [7]) it was 9830. In addition, the values for the z-score in assay [2] (setting [8]), in assay [2] (setting [9]) and in assay [3] were -0.679 (inactive), 0.655 and -0.46 (inactive), respectively.

For the molecule `O=C1CC(c2ccc(O)cc2)Oc2cc(O)ccc21` (stereo not drawn), the fold change in assay [1] (setting [4]) was 0.9 (inactive); in assay [1] (setting [5]), 0.718. Also, the values for the cell count in assay [1] (setting [6]) and in assay [1] (setting [7]) were 8540 and 9500, respectively. Also, the z-score was 0.67 (inactive) in assay [2] (setting [8]), -0.313 in assay [2] (setting [9]) and 0.305 (inactive) in assay [3].

As for `Cc1cc(-c2cccc3cccnc23)nc(N)n1`, the fold change in assay [1] (setting [4]) is 0.914 (inactive); in assay [1] (setting [5]), 1.55. Also, the results for the cell count in assay [1] (setting [6]) and in assay [1] (setting [7]) were 9030 and 9880, respectively. In addition, the values for the z-score in assay [2] (setting [8]), in assay [2] (setting [9]) and in assay [3] were -0.012 (inactive), -0.264 and -0.525 (inactive), respectively.

`Cc1ccc(-c2noc([C@@]34CC[C@@](C)(C(=O)O3)C4(C)C)n2)cc1Cl`: the fold change in assay [1] (setting [4]) was 0.896 (inactive); in assay [1] (setting [5]), 1.34. The results for the cell count in assay [1] (setting [6]) and in assay [1] (setting [7]) were 8140 and 9090, respectively. For the same molecule, the z-score in assay [2] (setting [8]) is -0.00199 (inactive); in assay [2] (setting [9]) it was -1.05; in assay [3], -0.54 (inactive).

Regarding `Nc1nc(NC(Cn2ccnc2)c2ccccc2)c2cn[nH]c2n1` (stereo not drawn), the fold change in assay [1] (setting [4]) was 0.958 (inactive); in assay [1] (setting [5]) it was 1.04. Further, the values for the cell count in assay [1] (setting [6]) and in assay [1] (setting [7]) were 9810 and 10200, respectively. Also, the z-score in assay [2] (setting [8]) is -0.353 (inactive); in assay [2] (setting [9]) it was -0.318; in assay [3], -0.495 (inactive).

As for `CNC(=O)c1cc(Oc2ccc3nc(Nc4ccc(Cl)c(C(F)(F)F)c4)[nH]c3c2)ccn1`, the fold change in assay [1] (setting [4]) was 0.938 (inactive); in assay [1] (setting [5]), 0.861. Further, the cell count was 2770 in assay [1] (setting [6]) and 2950 in assay [1] (setting [7]). In addition, the z-score in assay [2] (setting [8]) is 1.25 (inactive); in assay [2] (setting [9]), -0.647; in assay [3], -2.66 (inactive).

On to `COc1ccc(CC(N)=O)cc1`, for which the fold change in assay [1] (setting [4]) was 0.918 (inactive); in assay [1] (setting [5]), 0.564. For the same molecule, the cell count in assay [1] (setting [6]) was determined as 8020; in assay [1] (setting [7]) it was 8730. Further, the z-score in assay [2] (setting [8]) was 0.385 (inactive); in assay [2] (setting [9]), 0.663; in assay [3], -0.175 (inactive).

With `Fc1cccc(F)c1-c1nc2c(cnn2Cc2cccs2)[nH]1`, the fold change is 0.88 (inactive) in assay [1] (setting [4]) and 2.16 in assay [1] (setting [5]). Further, the figures for the cell count in assay [1] (setting [6]) and in assay [1] (setting [7]) were 8590 and 9770, respectively. Besides, the z-score in assay [2] (setting [8]) is -0.231 (inactive); in assay [2] (setting [9]), 0.598; in assay [3] it was -0.555 (inactive).

With `NC(=O)c1c(NC(=O)C2CC2)sc2c1CCCC2`, the fold change in assay [1] (setting [4]) was 0.825 (inactive); in assay [1] (setting [5]), 0.622. For the same molecule, the values for the cell count in assay [1] (setting [6]) and in assay [1] (setting [7]) were 7330 and 8890, respectively. Further, the figures for the z-score in assay [2] (setting [8]), in assay [2] (setting [9]) and in assay [3] were -0.327 (inactive), 0.409 and 0.65 (inactive), respectively.

`CCCn1ncc(NC(=O)Cn2cc(C)c(-c3cccc(Cl)c3)n2)n1`: the fold change was 0.851 (inactive) in assay [1] (setting [4]) and 1.04 in assay [1] (setting [5]). Further, the cell count was 7170 in assay [1] (setting [6]) and 8420 in assay [1] (setting [7]). For the same molecule, the z-score was -0.0413 (inactive) in assay [2] (setting [8]), -0.435 in assay [2] (setting [9]) and 1.05 (inactive) in assay [3].

Regarding `COc1cccc2ccc(-c3coc4ccccc4c3=O)nc12`, the fold change in assay [1] (setting [4]) is 0.946 (inactive); in assay [1] (setting [5]), 0.913. For the same molecule, the cell count turned out to be 7730 in assay [1] (setting [6]) and 8170 in assay [1] (setting [7]). In addition, the z-score was -0.341 (inactive) in assay [2] (setting [8]), 0.246 in assay [2] (setting [9]) and 2.79 (active) in assay [3].

Consider `COCCn1cncc1CNc1nccc(-c2c(C)nn(C)c2C)n1`, for which the values for the fold change in assay [1] (setting [4]) and in assay [1] (setting [5]) were 0.881 (inactive) and 0.975, respectively. Further, the cell count in assay [1] (setting [6]) amounted to 8090; in assay [1] (setting [7]), 9180. Besides, the z-score was -0.172 (inactive) in assay [2] (setting [8]), -0.0475 in assay [2] (setting [9]) and -0.325 (inactive) in assay [3].

For `Cc1nc(NC(=O)NCc2cccc(Cl)c2)nn1C`, the fold change was 0.889 (inactive) in assay [1] (setting [4]) and 2.08 in assay [1] (setting [5]). Moreover, the cell count in assay [1] (setting [6]) was 8140; in assay [1] (setting [7]), 9160. The values for the z-score in assay [2] (setting [8]), in assay [2] (setting [9]) and in assay [3] were 7.52 (active), 0.00105 and -0.605 (inactive), respectively.

`COc1ccc(N2CCN(c3ncnc4sccc34)C(C)C2=O)cc1` (stereo not drawn): the fold change in assay [1] (setting [4]) is 0.791 (inactive); in assay [1] (setting [5]), 1.18. The cell count in assay [1] (setting [6]) was 6180; in assay [1] (setting [7]), 7810. For the same molecule, the values for the z-score in assay [2] (setting [8]), in assay [2] (setting [9]) and in assay [3] were -0.528 (inactive), -0.443 and -0.505 (inactive), respectively.

Take `COC(=O)CN1CCN(C(=O)Nc2n[nH]c(-c3ccco3)n2)CC1=O`: the fold change was 0.915 (inactive) in assay [1] (setting [4]) and 1.4 in assay [1] (setting [5]). The cell count amounted to 9430 in assay [1] (setting [6]) and 10300 in assay [1] (setting [7]). Further, the z-score is 0.382 (inactive) in assay [2] (setting [8]), 0.531 in assay [2] (setting [9]) and 1.98 (inactive) in assay [3].
